Screening results as filed in PubChem.
LDHA inh: blocks human lactate dehydrogenase A | P00338 | purified LDHA, NADH/diaphorase-resazurin fluorescence; hits give low values | actives 0.15% (n = 480,000) | AID 1347041 | activity change, % (values are at about 110 or 230 µM); in the data active means activity change below about -30%; inconclusive means mostly about -25% to -30%;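 further: plate controls were DMSO wells for no effect and wells without enzyme for full effect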
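LDH5 2 nM; NADH 0.06 mM, pyruvate 0.2 mM; 200 mM Tris pH 7.4, EDTA, Tween-20; 5 min RT. Detection: diaphorase 0.133 mg/mL + resazurin 37 µM, fluorescence ex540/em590 at 0 and 20 min; normalized to enzyme-free and DMSO wells.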
TDP1 cell CPT: DT40-hTDP1 cell growth loss with CPT; chicken DT40 Tdp1-/-;hTDP1 cells + 20 nM CPT, ATP luminescence, 48 h; Potency, µM (highest dose often 46.2 µM), without a hit: at the top dose activity change, negative = growth inhibition, most hits filed as inhibitors; actives 12% (n = 420,000); AID 686979; further: potency means the concentration at half of the fitted maximal effect; nearly all actives have a fitted effect of over 55% in size
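Chicken DT40 Tdp1-/- cells complemented with human TDP1, 400 cells/well, exposed to compounds plus 20 nM camptothecin for at least 48 h at 37 C; viability read as ATP content by CellTiter-Glo luminescence.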
TDP1 cell noCPT: qHTS for Inhibitors of human tyrosyl-DNA phosphodiesterase 1 (TDP1): qHTS in cells in absence of CPT; actives 15% (n = 420,000); DT40 Tdp1-/- hTDP1 cells, no CPT, ATP luminescence, 48 h; Potency, µM (titrated, usually from 46.2 µM), for inactives: at the top dose activity change, negative = growth inhibition, actives largely listed as inhibitors; AID 686978, 2013; further: potency means the concentration at half of the fitted maximal effect; nearly all actives have a fitted effect of over 55% in size
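Compound effects on proliferation are scored in DT40 Tdp1-/-;hTDP1 cells in the absence of CPT. ATP levels (CellTiter-Glo luminescence) are recorded after a ≥48 hr, 37 °C incubation.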
IL1B secr inh: inflammasome signaling inhibition, IL-1 beta readout. THP-1 LPS/ATP IL-1B secretion, AlphaLISA, 16 h; hits give low values. activity change, % at 57.5 µM. actives 4.7% (n = 360,000); in the data active means activity change below about -50%; inconclusive means mostly about -30% to -49%
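Secreted IL-1B measured by AlphaLISA bead assay after 16 h compound exposure of THP-1 cells; compounds (final up to 57.5 uM) added 1 h before LPS (250 ng/mL) and ATP (1.25 mM) stimulation; lower signal means less secretion.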
RORg inh: blocks mouse ROR gamma transcriptional activity. Drosophila S2 Gal4-RORgamma UAS-luciferase reporter, 20 h. actives 5.4% (n = 310,000). P51450. AID 2551. Potency, µM (series often up to 53.6 µM), for the others: at the highest dose activity change, negative = inhibition, usual class: inhibitors; further: potency means the concentration at half of the fitted maximal effect; nearly all actives have a fitted effect of over 60% in size
Target sequence (P51450 whole entry, looked up, the tested form may be a part): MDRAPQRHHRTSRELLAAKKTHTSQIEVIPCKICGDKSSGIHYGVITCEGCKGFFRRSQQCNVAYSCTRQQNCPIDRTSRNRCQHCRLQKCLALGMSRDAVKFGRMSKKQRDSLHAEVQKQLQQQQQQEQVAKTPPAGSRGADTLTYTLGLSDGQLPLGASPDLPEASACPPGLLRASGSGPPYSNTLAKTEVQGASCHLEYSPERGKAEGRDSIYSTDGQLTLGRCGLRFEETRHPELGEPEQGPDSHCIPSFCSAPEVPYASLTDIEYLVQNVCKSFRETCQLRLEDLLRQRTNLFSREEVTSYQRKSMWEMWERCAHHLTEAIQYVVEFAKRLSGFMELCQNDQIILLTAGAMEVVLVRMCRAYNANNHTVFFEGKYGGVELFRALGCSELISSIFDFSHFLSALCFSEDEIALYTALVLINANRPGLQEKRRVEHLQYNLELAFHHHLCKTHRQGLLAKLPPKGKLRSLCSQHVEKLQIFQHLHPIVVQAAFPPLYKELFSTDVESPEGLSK
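Drosophila Schneider cells stably carrying a metallothionein-driven Gal4 DBD–ROR gamma fusion and a UAS-Photinus luciferase reporter were exposed to compound for 1 hr, then induced with copper sulfate (700 uM final) for 20 hr at ambient temperature before luminescence reading.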
VP16 counter: counter-screen for ROR gamma inhibitors: Gal4-VP16 reporter; Potency, µM (titrated, usually from 53.6 µM), inactives show top-dose activity, negative = inhibition, usual class: inhibitors; Drosophila S2 Gal4-VP16 UAS-luciferase, luminescence, 20 h; actives 3.5% (n = 310,000);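 further: Gal4-VP16 expression switched on by copper sulfate through the metallothionein promoter; potency means the concentration at half of the fitted maximal effect; nearly all actives have a fitted effect of over 50% in size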
* = called active by the depositor; u = inconclusive; x = no result given; [ ] = dose if it differs, or a comment. Rows were chosen to be rich in hits. Some 18% of all compounds tested hit in one or more screens of this group. Unless noted, the call rests on the fitted dose curve; in most records, active means well fitted curve in the direction sought with a large enough effect; inconclusive means small, poorly fitted or top-dose-only effect, or another doubt; inactive means no such curve, though single readings can be large; an effect the other way counts as inactive or inconclusive. Unless noted, on the % scale 0 is the no-effect control and ±100 the full control effect.

SMILES	LDHA inh	TDP1 cell CPT	TDP1 cell noCPT	IL1B secr inh	RORg inh	VP16 counter
CSCc1nnc(NC(=O)c2ccc(S(=O)(=O)N(CC(C)C)CC(C)C)cc2)o1	x	x	x	x	0.28µM*	0.63µM*
CC(C)NC(=O)/C(=C/c1ccc(-c2cccc(C(F)(F)F)c2)o1)NC(=O)c1ccccc1	-3	x	x	x	x	x
Cc1onc(-c2ccccc2Cl)c1C(=O)Nc1ccc(Cl)cn1	-8	u	u	-2	2%	4%
CC(C)c1ccc(NC(=S)N2CCCC(c3ccc(F)cc3)=N2)cc1	2	u	29µM*	-20	11µM*	-12%
CC(C)n1c(C(O)c2ccc3c(c2)OCO3)nc2ccccc21 (stereo not drawn)	-7	-29%	u	0	u	u
CCC1Cc2c(nc(N)c3c(N)nc(N4CCCCC4)c(C#N)c23)O1 (stereo not drawn)	16	0%	u	x	21%	-7%
COc1cccc2cc(-c3csc(-c4ccc(F)cc4)n3)c(=O)oc12	-7	x	x	x	x	x
COc1ccc(OC)c(NC(=O)CSc2nnc(-c3ccco3)n2-c2ccccc2)c1	-1	21µM*	u	-1	9%	14%
CC(NC(=O)NCc1ccn[nH]1)c1ccc2c(c1)OCCO2 (stereo not drawn)	8	x	x	x	x	x
O=C1C2CC=CCC2C(=O)N1c1ccc(NCCc2ccccc2F)c([N+](=O)[O-])c1 (stereo not drawn)	-7	u	u	-5	u	-1%
O=C(COC(=O)c1cc([N+](=O)[O-])ccc1N1CCOCC1)Nc1ccccc1OC(F)F	-4	-26%	-22%	0	x	x
Cc1cccc(N2CCN(C(=O)CSc3ccsc3[N+](=O)[O-])CC2C)c1 (stereo not drawn)	1	-1%	u	-73*	3%[10 µM]	-6%
CC(C)COc1ccc(C(=O)N(Cc2cccc(F)c2)C2CCS(=O)(=O)C2)cc1 (stereo not drawn)	-6	21µM*	u	x	x	x
CCOC(=O)c1c(NC(=O)c2ccc(C)cc2)sc2c1CC(C)(C)NC2(C)C	x	x	x	x	-17%	1%
Cc1cc(C)c(C(=O)N2CCCC(N3CCN(c4cccc(C(F)(F)F)c4)CC3)C2)o1 (stereo not drawn)	-3	21µM*	8.2µM*	-6	u	-8%
O=c1ccc2ccc(Oc3ccc([N+](=O)[O-])cc3[N+](=O)[O-])cc2o1	x	x	x	x	10µM*	u
O=C(COC(=O)c1ncc(Cl)c(Cl)c1Cl)Nc1cccnc1Cl	-5	-12%	7%	-56*	x	x
CN(C)C(=S)N(C)C	-4	x	x	x	x	x
CC1(C(=O)NCCc2ccccc2)Cc2c(-c3cccc(C(N)=O)c3)ccnc2O1 (stereo not drawn)	-3	u	18µM*	29	x	x
c1ccc(N2CCSC2c2cccs2)cc1 (stereo not drawn)	-2	x	x	x	x	x
Cc1sc2ncnc(N3CCC(C(=O)Nc4ccc(Cl)c(Cl)c4)CC3)c2c1C	0	u	u	-7	x	x
COc1ccc(-n2nc(C(=O)NCC(=O)Nc3cccc(Cl)c3)c3ccccc3c2=O)cc1OC	-7	15µM*	15µM*	2	u	11µM*
COC(=O)c1ccccc1N/C=C1\CCc2c(c(C)nn2-c2ccccn2)C1=O	23	16µM*	u	3	19%	2%
CCOc1ccc(CCNC(=O)CSC(=S)N2CCCC2)cc1OCC	-1	21µM*	u	-11	x	x
Cc1ccc(NC(=O)CCC(=O)c2ccccc2)cc1	0	-1%	2%	57	x	x
Cc1ccc(-c2c[nH]c(=S)n2-c2ccccc2)cc1	-12	u	-20%	3	1.3µM*	5µM*
CC(C)=CCn1c2ccc(NC(=O)NCc3ccc(F)cc3)cc2c(=O)n1C	-1	2.1µM*	1.6µM*	68	x	x
O=C(NNC(=S)NCc1ccccc1)c1ccc(Br)cc1	-4	u	u	12	7.9µM*	-2%
